The text below walks through data of PubChem BioAssay AID504408 (Broad Institute, 2011).

Structures are written as SMILES. Hit rate of the full screen: of about 300,000 compounds, about 5,200 (1.7%) were called active. The sample holds actives, similar compounds and a random draw of the others, so the mix is not that of the screen. A number with no mark means an inactive call.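 The calls were made as follows: active = mean replicate activation of at least 50% with a set share of replicates each reaching 50%; inconclusive = only one of those two conditions met; inactive = mean below 50% and too few replicates reaching it.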

The assay is described as follows: HSF-1 response element luciferase induction – NIH3T3-HGL cells, MG132 stress, luminescence, single point, primary screen (AID 504408).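 Also: 0% = median of the neutral control wells and 100% = twice that signal.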 The following applies: NIH3T3-HGL HSF-1 luciferase reporter, MG132, 8 h; at 9 µM; active compounds read high; 100% = twice DMSO control signal. For orientation: In a reporter assay the amount or activity of a reporter protein is the signal.
In the case of `O=C(Nc1ccc(F)cc1)c1cc2c(s1)CCCC2`, the activation was 91.6% (active).
For `O=C(OCC1OC(Oc2ccc(O)cc2)C(O)C(O)C1O)c1ccccc1` (stereo not drawn) the value was -4.63%; for `O=C(CSC1=NS(=O)(=O)c2cc(F)ccc2N1)Nc1ccccc1F`, 30%.
With `COc1ccccc1OCC(=O)Nc1ccccc1C(=O)NC1CC1`, the activation was 6.1%.
For `CN1C(=O)c2ccc(C(=O)Nc3ccc(Br)cn3)cc2C1=O` the value was -4.17%; for `COCCn1c(SCC(=O)Nc2cc(Cl)ccc2OC)nc2c(c1=O)SC(C)C2` (stereo not drawn), -0.138%.
With `Cc1ccc(-c2nn(-c3ccccc3)cc2C(=O)NCCCN2CCCC2=O)cc1`, the activation is -4.32%.
Under `CN1C(C(=O)NCc2ccco2)CC2Cn3c(nc4ccccc43)C21` (stereo not drawn) stands -8.57%; under `CC(C)C(=O)Nc1cccc(NC(=O)c2ccc([N+](=O)[O-])cc2Cl)c1`, 32.5%; under `CN(C)CCCn1c(N)c(C#N)c2nc(C#N)c(C#N)nc21`, 76.2% (active).
Under `CCCCn1c(N)c(N(CCOC)C(=O)CSCC(=O)Nc2cccc(C)c2)c(=O)[nH]c1=O` stands 1.06%; under `O=C(COC(=O)c1ncc(Cl)c(Cl)c1Cl)NCc1cccs1`, -3.74%.
Turning to `CCOc1ccc(/C=C/C(=O)OCC(=O)c2ccccc2OC)cc1OC`, the activation is 1.42%.
For `CC(Oc1ccc(Cl)cc1)C(=O)OCC(=O)Nc1ncc(Cl)cc1Cl` (stereo not drawn) the value was 83.9% (active); for `Cc1csc(NC(=O)c2ccc(-c3ccc(Cl)cc3Cl)o2)n1`, 3.06%; for `CCOC(=O)COc1ccc([N+](=O)[O-])cc1`, 9.19%.
On to `COc1ccc(C2CC(c3cccs3)=NN2c2ccc(F)cc2)cc1OC` (stereo not drawn), for which the activation is 22.9%.
Under `CC1CCN(C(=S)c2ccc(-c3ccc(Cl)cc3Cl)o2)CC1` stands 52% (active); under `CCOC(=O)C(CCOc1cccc(CC)c1)C(=O)OCC`, 109% (active).
For `CC(C)(C)N1C(=O)[C@H]2[C@@H](c3ccc(Br)cc3)N3C(=O)N(c4cccc(Cl)c4)C(=O)[C@@]3(C)[C@H]2C1=O` the value was -6%; for `Cc1c(NC(=O)C(C)OC(=O)c2c3c(nc4ccccc24)CCC(C)C3)c(=O)n(-c2ccccc2)n1C` (stereo not drawn), -5.9%; for `CC(C)(C)c1ccc(C(=O)NCCn2c(N)c(C#N)c3nc4ccccc4nc32)cc1`, 27.2%.
Under `CN(C(=O)CSc1nnc(-c2c[nH]c3ccccc23)o1)C1CCS(=O)(=O)C1` (stereo not drawn) stands 20.1%; under `Cc1nn(-c2ccccc2)c(Cl)c1C(=O)Nc1ccccc1`, -8.73%.
Turning to `Cc1ccc(OCCNC(=O)CNC(=O)c2ccc(C)c(C)c2)cc1`, the activation was 16.2%.
Under `O=C1CCCN1C(=O)COc1ccc([N+](=O)[O-])cc1` stands -3.27%; under `O=C(Cn1ncc(N2CCCC2)c(Br)c1=O)c1ccc(Cl)cc1`, 75.4% (active); under `CCc1cccc(C)c1NS(=O)(=O)c1cc(Br)cnc1N`, 0.695%.
Take `Cc1ccc(CSc2nc3[nH]ncc3c(=O)[nH]2)cc1`: the activation is 87.9% (active).
For `COc1ccc(/C=C/C(=O)NC(=S)NN2CCCCC2c2cccnc2)cc1` (stereo not drawn) the value was 13.9%; for `COc1cccc(C(=O)Nc2ccc(N3CCN(C(=O)c4ccco4)CC3)cc2)c1`, -17.6%.
For `O=C(CNC(=O)c1ccccc1Br)NCCSc1ccc(Br)cc1`, the activation is 8.99%.
With `COc1ccc(C2NC(=O)c3ccccc3N2)cc1` (stereo not drawn), the activation was 73.7% (active).
Under `COc1ccc(C(=O)Nc2cccc(NC(=O)c3ccc(OC)cc3OC)n2)c(OC)c1` stands -34.1%; under `C/C(=N\Nc1nc2ccccc2[nH]1)c1cccs1`, 106% (active).
Under `COc1cccc(NC(=O)CSc2nccn(-c3ccc4c(c3)OCCO4)c2=O)c1` stands 8.35%.
Under `O=C(NCCc1c[nH]c2ccccc12)c1cccc(Br)c1` stands 7.52%; under `CC(=O)Nc1ccc(-c2csc(NC(=O)Nc3ccccc3)n2)cc1`, -8.14%.
As for `COCCCn1c(SCC(=O)Nc2oc(C)c3c(C)n[nH]c(=O)c23)nc2sc3c(c2c1=O)CCC3`, the activation is 0.458%.
Under `Cc1ccc2nc(SCC(=O)N3CCN(c4ccccc4)CC3)nc(=O)n2c1` stands -13.7%; under `COc1ccc(C2=NN(C(=O)CCC(=O)O)C(c3cccs3)C2)cc1OC` (stereo not drawn), -7.93%; under `Cc1cc(C)c2c(NC(=O)C3CC3)nn(C)c2n1`, 56.3% (active).
For `Cc1cc(NC(=O)C(C)SCC(=O)Nc2ccccc2N2CCCCC2)no1` (stereo not drawn) the value was 10.3%; for `C=CCOc1ccc(/C=C/C(=O)OCC(=O)NCC2CCCO2)cc1` (stereo not drawn), -21.7%.
As for `O=C(Nc1ccncc1)c1c(F)cccc1F`, the activation was -55.9%.
As for `Cc1n[nH]c(=O)c2c(NC(=O)COC(=O)c3ncc(Cl)c(Cl)c3Cl)oc(C)c12`, the activation was -1.88%.
For the compound `CCC(=O)NC(=Nc1nc2ccccc2s1)NC(=O)CC`, the activation is 60.3% (active).
Under `CCCCOc1ccc(-c2ncc(C(=O)OCC)c(N)n2)cc1` stands 23.3%; under `CCCCn1c(N)c(N(CCOC)C(=O)c2sc3ccccc3c2Cl)c(=O)[nH]c1=O`, 1.82%; under `O=C(COC(=O)c1cccc(Cl)c1)Nc1ccc2[nH]c(=O)[nH]c2c1`, 9.55%.
As to `CCCCn1c(N)c(N(CC(C)C)C(=O)CSc2ccc([N+](=O)[O-])cc2)c(=O)[nH]c1=O`, the activation is -6.98%.
Under `Cc1c(CNCCc2ccccc2)c(C(=O)O)c(C)n1-c1ccccc1` stands 60.5% (active); under `O=c1oc(/C=C/c2ccccc2)nc2ccccc12`, -13.5%.
With `CCOC(=O)CC1C(=O)NCCN1c1nc2c(C)cccn2c(=O)c1/C=C1\SC(=S)N(C(C)CC)C1=O` (stereo not drawn), the activation was -29%.
For the compound `O=C(CSc1nc2ccc([N+](=O)[O-])cc2[nH]1)c1ccc(Cl)cc1`, the activation is 9.88%.
Consider `COc1ccccc1N1N=C(c2cccs2)CC1c1ccccc1` (stereo not drawn), for which the activation was 9.62%.
In the case of `O=C1c2ccccc2NC(c2ccc(-c3cccc(Cl)c3)o2)N1O` (stereo not drawn), the activation was 76.4% (active).
Under `Cc1ccc(C(=O)/C=C/Nc2ccc(S(=O)(=O)Nc3onc(C)c3C)cc2)cc1` stands 2.18%.
Under `Cc1ccc(NC(=O)c2csc3c2CCCC3)cc1` stands 59.9% (active).
As to `COc1cccc(COC(=O)C2CCN(S(=O)(=O)c3ccc(Cl)cc3)CC2)c1OC`, the activation was -0.23%.
As for `CC12CCC(=O)N1C(C(=O)NCCN1C(=O)S/C(=C\c3ccccc3F)C1=O)CS2` (stereo not drawn), the activation was 3.07%.
In the case of `CS(=O)(=O)c1ccc(Cl)c(NC(=O)COC(=O)c2ncc(Cl)c(Cl)c2Cl)c1`, the activation is 2.63%.
Under `Cc1ccc(/C=C/C(=O)Nc2cc(S(=O)(=O)N3CCCCCC3)ccc2OCC(F)(F)F)o1` stands 2.76%; under `CCOC(=O)c1c(Cc2ccc(Cl)cc2)c[nH]c1C`, 87.7% (active); under `O=C(N/N=C/c1cc(Br)c(O)c([N+](=O)[O-])c1)C(O)(c1ccccc1)c1ccccc1`, 3.81%.
Under `Cc1ccc2nc(-c3ccc(Br)cc3)cn2c1` stands -34.2%; under `CC(=O)c1nn(-c2ccc(C)cc2)cc1C(=O)c1cccc(Br)c1`, -31.9%.
For `CCc1nnc(SCc2cccc(F)c2)nc1CC` the value was -33.8%; for `O=C(NC1CCCC1)c1ccc(Br)s1`, 7.08%.
Take `CCN(C(=O)CSc1nnc(-c2ccc(OC(F)F)cc2)n1N)C1CCS(=O)(=O)C1` (stereo not drawn): the activation was -15.1%.
For the compound `CCNc1nc(-c2cc3ccccc3o2)cs1`, the activation is 25.2%.
`Cc1ccc(C(=O)Nc2ccc(C)c(S(=O)(=O)N(C)C)c2)s1`: the activation was 78.5% (active).
Under `CCn1c2ccccc2c2cc(NC(=O)COC(=O)c3ccccc3Br)ccc21` stands 15.8%; under `S=C1NC(c2ccccc2)=NCN1c1ccc(Br)cc1`, 55% (active); under `COc1ccc2[nH]c(=O)c(-c3noc(-c4ccc(F)cc4)n3)cc2c1`, 25.7%.
For `CNC(=O)COC(=O)c1cc(-c2ccc(OC)cc2)nc2ccccc12` the value was 31.1%; for `CSc1ccc(S(=O)(=O)NCC(=O)OCC(=O)NC2(C#N)CCCCC2)cc1[N+](=O)[O-]`, 1.77%; for `CC(=NCc1ccc2c(c1)OCO2)C1=C(O)c2ccccc2C1=O`, 33.7%.
For `Cc1ccc(C(=O)NC2CCCC(C)C2C)cc1S(=O)(=O)N1CCCCC1` (stereo not drawn) the value was 2.09%.
On to `CCc1ccc(N(CC(=O)Nc2sc3c(c2C(=O)OC)CCCC3)S(C)(=O)=O)cc1`, for which the activation is 59.7% (active).
Take `O=C(OCC(=O)N1CCCC1=O)c1cc(S(=O)(=O)N2CCOCC2)ccc1Cl`: the activation was -4.42%.
For `CCc1cccc(C)c1NC(=O)COC(=O)CC1CCCC1` the value was 4.54%.
Consider `Cc1cc(OCC(=O)N(C)c2c(N)n(Cc3ccccc3)c(=O)[nH]c2=O)c(C(C)C)cc1Cl`, for which the activation was -0.115%.
Turning to `Cc1ccc(NS(=O)(=O)c2ccc(C(=O)NCCCN3CCOCC3)cc2)cc1`, the activation was -3.65%.
For `CCOC(=O)C1=C(C)N=C2c3ccccc3C(=O)C2C1c1ccc(Br)cc1` (stereo not drawn) the value was -1.71%.
Consider `Cc1ccccc1NC(=O)C1CCCN(C(=O)NCc2ccccc2)C1` (stereo not drawn), for which the activation is 66.9% (active).
Regarding `CN(CC(=O)Nc1cccc(F)c1)C(=O)C1CC(=O)N(CCc2ccccc2)C1` (stereo not drawn), the activation was -1.17%.
On to `CN(CC(=O)NCc1cccnc1)S(=O)(=O)c1cc(Cl)ccc1Cl`, for which the activation is 1.99%.
For `O=C(CSCc1ccc(Br)cc1)Nc1ccc(S(=O)(=O)N2CCCCCC2)cc1` the value was 25.6%.
Regarding `CCCn1c(SCC(N)=O)nnc1C(C)C`, the activation was 1.36%.
For `Cc1ccc(S(=O)(=O)N(C)C)cc1NC(=O)COC(=O)/C=C/c1cccs1` the value was -10.8%; for `CCOc1ccc(C(=O)CCC(=O)NC2=NCCS2)cc1`, 12.7%.
For `Cc1ccc(-n2ncc3c(N4CCN(c5ccc(F)cc5)CC4)ncnc32)c(C)c1`, the activation is 57.9% (active).
